Assay outcomes (PubChem BioAssay)
Only some compounds are listed: those with a hit (about 0.25% of all), similar ones and a draw of the others.
USP2a inh: qHTS Assay for Inhibitors of Ubiquitin-specific Protease USP2a Using CHOP2 as the Reporter; Ubiquitin carboxyl-terminal hydrolase 2 (Homo sapiens), O75604; USP2 core, Ub-CHOP2 coupled fluorogenic reporter, 485/531; Potency, µM (series often up to 38.3 µM), for inactives: at the highest dose activity change, negative = inhibition, usual class: inhibitors; 0.01% of 330,000 active; AID 463254, 2010;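 note: plate controls were DMSO wells for no effect and full inhibition by NEM control for full effect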
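Cell-free coupled assay: 10nM USP2 core preincubated 30min RT with compound in Tris-HCl pH 8.0/CaCl2/CHAPS buffer, then 25nM Ub-CHOP2 and 25nM reporter substrate; fluorescence (Ex 485/Em 531) read after 60min RT, normalized to NEM inhibition, concentration-response curves fitted.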
Chronic BCR inh: qHTS Assay to Find Inhibitors of Chronic Active B-Cell Receptor Signaling | ABC-DLBCL IkBa-CBG/CBR reporter, luminescence ratio, 4 h | Potency, µM (highest dose often 46.1 µM), inactives show at the top dose activity change, negative = inhibition, hits mostly inhibitors | 0.05% of 340,000 active; active = well fitted inhibition curve with a large enough effect in the signal ratio, with a control signal flat, not every such curve was filed as active; inconclusive = small, poorly fitted or top-dose-only effect, or effect the other way, or a change in a side signal; the % refers to the signal ratio;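 note: plate controls were basal doxycycline-induced cells for no effect and cells given 10 µM MG132 for full effect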
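Cell line TMD8 (human ABC DLBCL), stably expressing tet-inducible CBG68-IkBa fusion and CBR; IMDM/0.5% FBS; cpd up to 46 uM; dox induction, 4 h, 37C/5% CO2; dual luminescence; green/red ratio; MG132 control.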
RGS4 inhibitor: Inhibitors of Regulator of G Protein Signaling (RGS) 4: qHTS | 0.039% of 390,000 active | Regulator of G-protein signaling 4 (Homo sapiens), P49798 | AID 504845, 2011 | Transcreener GDP fluorescence polarization, RGS4-accelerated GTP hydrolysis | Potency, µM (titrated, usually from 114 µM), without a hit: at the top dose activity change, negative = inhibition, most hits filed as inhibitors; note: nearly all actives have a fitted effect of over 75% in size
Target sequence (P49798 whole entry, looked up): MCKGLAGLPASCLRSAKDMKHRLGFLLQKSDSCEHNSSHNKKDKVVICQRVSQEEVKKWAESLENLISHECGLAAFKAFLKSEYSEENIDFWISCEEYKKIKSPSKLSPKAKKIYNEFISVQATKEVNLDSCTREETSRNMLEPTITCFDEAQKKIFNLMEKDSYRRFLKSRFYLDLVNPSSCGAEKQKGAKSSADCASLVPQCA
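MLSMR compounds (23 nl, pin-transferred) preincubated 10 min at room temperature with a 500nM (2x) first reagent, then RGS4 at 900nM (2x) plus Transcreener GDP mix added; fluorescence polarization (620/688 nm) read before and after 90 min at 30 °C.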
Tb PFK block: qHTS Assay to Find Inhibitors of T. brucei phosphofructokinase; ATP-dependent 6-phosphofructokinase (Trypanosoma brucei brucei), O15648; T. brucei PFK, ADP-Glo luminescence; Potency, µM (doses to about 57.5 µM), inactives show at the top dose activity, negative = inhibition, most hits filed as inhibitors; 0.17% of 330,000 active;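 note: 0% = uninhibited 1x PFK enzyme wells and -100% = no-enzyme wells; nearly all actives have a fitted effect of over 60% in size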
Target sequence (O15648 whole entry, looked up): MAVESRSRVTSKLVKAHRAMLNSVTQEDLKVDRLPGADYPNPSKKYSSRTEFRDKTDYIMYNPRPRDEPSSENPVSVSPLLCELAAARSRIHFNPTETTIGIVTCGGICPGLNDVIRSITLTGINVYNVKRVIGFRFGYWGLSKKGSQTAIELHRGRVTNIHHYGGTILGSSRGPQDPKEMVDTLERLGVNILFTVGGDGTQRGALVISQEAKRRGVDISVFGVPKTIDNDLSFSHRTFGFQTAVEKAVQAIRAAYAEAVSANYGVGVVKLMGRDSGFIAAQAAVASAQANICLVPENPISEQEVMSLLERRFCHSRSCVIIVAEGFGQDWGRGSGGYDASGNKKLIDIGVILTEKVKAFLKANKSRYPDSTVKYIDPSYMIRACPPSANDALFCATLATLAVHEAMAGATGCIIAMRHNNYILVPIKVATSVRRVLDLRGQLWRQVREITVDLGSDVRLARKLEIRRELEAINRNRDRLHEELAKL
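PFK 1.25 nM, F6P 0.5 mM, ATP 0.1 mM, 0.1 M TEA pH 8.0, 5 mM MgCl2, 0.01% Tween20, 0.1% BSA; 45 min RT. ADP-Glo readout. qHTS titration up to 57 uM; curves fitted, compounds curve-classed.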
Tb PGK inh: qHTS Assay to Find Inhibitors of Phosphoglycerate Kinase; Phosphoglycerate kinase, glycosomal (Trypanosoma brucei brucei), P07378; PGK/GAPDH coupled, Kinase-Glo luminescence, 60 min; 0.043% of 380,000 active; Potency, µM (titrated, usually from 57.5 µM), for inactives: at the highest dose activity change, negative = inhibition, usual class: inhibitors; note: nearly all actives have a fitted effect of over 60% in size
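Luminescent ATP detection (Kinase-Glo Plus) follows a 60-minute room-temperature incubation, with wells lacking PGK as controls. Buffer: 100 mM TEA (pH 7.6), 5 mM MgCl2, 0.01% Tween-20. Coupling enzyme GAPDH (100 nM final) supplies unstable 1,3-BPG in-well.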
* = called active by the depositor; i = inactive; ? = inconclusive; . = no result given; ! = not active in a repeat; [ ] = dose if it differs, or a comment. Unless noted, calls come from the whole dose curve; as a rule, active = well fitted curve in the direction sought with a large enough effect; inconclusive = small, poorly fitted or top-dose-only effect, or another doubt; inactive = no such curve, though single readings can be large; an effect the other way counts as inactive or inconclusive. Unless noted, % is set by controls: 0 for no effect and ±100 for the full control effect; potency is the fitted concentration of half-maximal effect.

SMILES	USP2a inh	Chronic BCR inh	RGS4 inhibitor	Tb PFK block	Tb PGK inh
CCCN1CCc2cc(O)cc3c2[C@H]1Cc1ccc(O)c(O)c1-3	.	.	0.53µM*!	.	-9%
CCCCN(CCCC)CCCNC(=O)c1cc(-c2ccc(Cl)s2)nc2ccccc12	.	.	-19%	.	10%
CCCC(=O)OCCNc1cc(Sc2nc3ccccc3[nH]2)c2nonc2c1[N+](=O)[O-]	4%	?	?	21µM*	-10%
CC(=O)O[C@@H]1[C@@H](O)CN[C@@H]1Cc1ccccc1	.	.	-42%	.	.
CC(=C\C(=O)O)/C(=C/c1ccco1)C(=O)O	1%	2%	-23%[56.9 µM]	0%	-8%
O=C(O)c1cc(-c2ccc(/C=C3\NC(=O)N(c4ccc(Cl)cc4)C3=O)o2)ccc1Cl	4%	-16%	-17%	-3%	32µM*
COC(=O)C1=C[C@@H](C(=O)OC)C2C3=C(C(=O)[C@@]2(C)NC(=O)c2ccccc2)[C@H](C)n2c(=O)n(-c4ccccc4)c(=O)n2[C@@H]3C1 (stereo partly drawn)	.	.	-10%	.	.
CNC(=O)C1(C(F)(F)F)CC(CCCO)CCCO1 (stereo not drawn)	.	.	13%	.	.
O=C(CCc1ccc(O)c(O)c1)N/N=C/c1ccc2c(c1)OCO2	0%	?	-3%	4.3µM*	6%
CC(C)(C)OC(=O)NS(=O)(=O)Nc1ccccc1Br	.	.	-17%	.	.
CCc1ccc(C2/C=C\CNC(c3ccccc3)C(=O)N2Cc2ccc(C)cc2)cc1 (stereo not drawn)	.	.	-12%	.	.
Cc1cc(N/N=C/c2ccc(O)cc2)nc(NS(=O)(=O)c2ccccc2)n1	1%	-3%	-7%	?	25µM*
CC/C=C\C/C=C\C/C=C\C/C=C\C/C=C\CCCCCC(=O)O	.	.	21µM*	.	.
CCC(=O)OCCNc1cc(SCCC(=O)OC)c2nonc2c1[N+](=O)[O-]	0%	?	-22%	-6%	-7%
COC(=O)C(NS(=O)(=O)CCl)C(C)C (stereo not drawn)	.	.	4%	.	.
N/C(=N\N=C/c1ccc(-c2ccc(O)c(C(=O)O)c2)o1)N[N+](=O)[O-]	-1%	?	-22%	1%	10µM*
COc1ccc(C2/C=C\CN(S(=O)(=O)CC34CCC(CC3=O)C4(C)C)CC(=O)N2Cc2ccc(F)cc2)cc1 (stereo not drawn)	.	.	-12%	.	.
O=C(Oc1cccc2cccnc12)c1ccco1	-3%	23µM*	5%	-7%	i
CC1=C(O)C(=O)[C@H]2O[C@@H]2C1=O	.	.	i	.	.
CCN(CC)C(=O)c1ccc2c(c1)C1C=CCC1C(C(=O)O)N2 (stereo not drawn)	6%	-2%	?	?	18µM*
CC1CC=CC2C1C(=O)N(Cc1ccccc1)C2c1ccoc1 (stereo not drawn)	.	.	-5%	.	.
COC(=O)c1c(C)cc(O)c(C=O)c1O	.	.	-6%	.	-6%
S=C(NCCN1CCOCC1)N/N=C/c1c2ccccc2cc2ccccc12	1%	-10%	-7%	1%	-4%
NCC(O)c1cc(O)c(O)cc1F (stereo not drawn)	0%	0%	19µM*!	?	0%
COc1ccc(/C=N/NC(=O)c2ccc(CSc3nc(C)cc(C)n3)cc2)c(OC)c1OC	-6%	-3%	-11%	-9%	-3%
SMILES	USP2a inh	Chronic BCR inh	RGS4 inhibitor	Tb PFK block	Tb PGK inh
O=S1(=O)C2CC3OC2(CC3c2ccc(F)cc2)CN1Cc1ccc(Cl)cc1 (stereo not drawn)	.	.	-6%	.	.
O=C(O)C=Cc1ccc(Cn2ccnc2)cc1	.	.	2.7µM*	.	.
Fc1ccc(C(OCCN2CCN(CCCc3ccccc3)CC2)c2ccc(F)cc2)cc1	.	.	38µM*!	.	5%
O=C1NC(=O)c2cc(Nc3ccccc3)c(Nc3ccccc3)cc21	.	.	19µM*	.	.
CN(CCOC(=O)/C=C/c1ccco1)Cc1ccccc1	-8%	?	-33%	?	11µM*
CCOC(=O)C1Nc2ccc(C(=O)O)cc2C2C=CCC12 (stereo not drawn)	1%	9%	-93%[56.9 µM]	-27%	?
O=C(Nc1ccc(Cl)c(Cl)c1)Oc1ccc(NC(=O)c2ccco2)cc1	-2%	?	5%	13µM*	-10%
CC(C)=CC(=O)Oc1ccc(C(=O)N(C)c2ccccc2I)cc1	.	.	-13%	.	.
C[C@@H]1C(=O)N(S(=O)(=O)c2ccccc2[N+](=O)[O-])[C@H]1c1ccc(-c2ccccc2)cc1	.	.	2%	.	.
O=C(O)/C=C/c1ccc(Cn2ccnc2)cc1	.	.	-35%	.	-2%
Nc1c(S(=O)(=O)O)cc(Nc2ccc(Nc3nc(Cl)nc(Nc4ccc(S(=O)(=O)O)cc4)n3)c(S(=O)(=O)O)c2)c2c1C(=O)c1ccccc1C2=O	.	.	19µM*	.	.
Cc1ccc(C(=S)NCS(=O)(=O)c2ccc(C)cc2)cc1	2%	?	7%	27µM*	6%
Nc1c2c(=O)oc(-c3ccccc3)cc2nn1-c1ccccc1	0%	-26%	-6%	1%	-3%
Brc1c(NC2=NCCN2)ccc2nccnc12	-1%	-16%	19µM*	-4%	.
O=C(COc1ccccc1C(=O)N/N=C\c1ccc(O)c(O)c1)N/N=C/c1ccc(O)c(O)c1	0%	4%	-20%	?	2.2µM*
COc1cc(OC)c2c(c1C(CCN1CCCC1)c1ccc(N(C)C)cc1)OC(=O)CC2c1ccc(N(C)C)cc1 (stereo not drawn)	.	.	-8%	.	.
COc1ccc2ccccc2c1/C=N/NC(=S)NCCN1CCOCC1	1%	20µM*	17%	-2%	-11%
CCOC(=O)N1CCN([N+]([O-])=NOc2cc(O/N=[N+](\[O-])N(CC)CC)c([N+](=O)[O-])cc2[N+](=O)[O-])CC1	.	.	-12%	.	.
COc1ccc(C2=CC3=C(Br)C(=O)C(C)(O)C(=O)C3=CO2)cc1 (stereo not drawn)	4%	12%	?	-12%	20µM*
Cc1nn(CCC(=O)NNC(=S)NCC(C)C)c(C)c1Br	5%	16µM*	-9%	-7%	1%
CCOC(=O)c1ccc2c(c1)C1C=CCC1C(C(=O)O)N2 (stereo not drawn)	0%	2%	.	19µM*	.
O=C(CN1CCC(O)CC1)N1c2ccccc2C=Cc2ccccc21	10µM*	-1%	-21%	5%	i
CN=c1scc(-c2ccccc2F)n1/N=C/c1ccc(O)c(O)c1O	13µM*	-17%	-51%	-18%	?
C=C1CCN(C(C(=O)O)C(C)C)S(=O)(=O)c2ccccc21 (stereo not drawn)	.	.	17%	.	.
